Data on 40 compounds can be found in PubChem BioAssay (Tox21).

Records with an inconclusive call do not appear. A call without a number means that no potency is given here. The source made the active and inactive calls. The call rests on the fitted dose curve; in most records, active means well fitted cell-killing curve with a large enough effect in the repeat runs; inconclusive means weak or mixed curves, or effect the other way; inactive means no such curve, though single readings can be large or run the other way.

The nature of the test: qHTS assay to identify small molecule antagonists of the sonic hedgehog signaling (Shh) pathway - cell viability counter screen (AID 1259367). Further: nearly all actives have a fitted effect of over 55% in size. Conditions: NIH/3T3 Gli1-Luc viability, CellTiter-Fluor, 24 h; series mostly up to 92.4 µM. From the text: National Center for Advancing Translational Sciences [NCATS]
NIH Chemical Genomics Center [NCGC]
U.S. Environmental Protection Agency [EPA]
National Institutes of Environmental Health Sciences [NIEHS]
National Toxicology Program [NTP]
U.S. Food and Drug Administration [FDA]
The sonic hedgehog (Shh) pathway is essential for normal embryonic development. Dysregulation of the Shh pathway can cause severe developmental defects in organs. Therefore chemicals that interfere with the pathway are potential developmental toxicants. A cell line designated 3T3Gli1-Luc (DMB/OARSA/CFSAN/FDA, Laurel, MD), a NIH/3T3 derived clone containing stably integrated Gli1-Luc reporter is used to detect chemical interference of the Shh pathway, by changes in the expression of the firefly Luc gene under the control of the Gli1 transcriptional response element. This cell line was used to screen Tox21 libraries for identifying and prioritizing the potential developmental toxicants that interfere Shh pathway. Conditioned medium-stimulated mode was used to screen for chemicals inhibiting Shh signaling. The cytotoxicity of the compounds was tested in parallel by measuring the cell viability using CellTiter-Fluor assay system (Promega, Madison, WI) in the same wells.
Tox21 Assay Protocol Summary:
3T3 Gli1-Luc cells were dispensed at 2,000 per well in 5uL of culture medium into white solid bottom 1536-well plates (Greiner Bio-One, Monroe, NC) using a Multidrop Combi (Thermo Scientific, Waltham, MA) dispenser. The assay plates were incubated at 37 C and 5% CO2 for 4hr, and then 23nL of compounds dissolved in DMSO and positive control were transferred using a Pintool station (Wako, San Diego, CA). The compound transfer was followed by the addition of 1ul conditioned medium or assay buffer using two separate tips of Flying Reagent Dispenser (FRD, Aurora Discovery, San Diego, CA). The assay plates were incubated at 37C and 5% CO2 for 24hr. For viability read, after 23hr of compound treatment, 1uL of CellTiter-Fluor reagent (Promega Corporation, Madison, WI) was added to each well of the assay plates using Flying Reagent Dispenser (FRD, Aurora Discovery, San Diego, CA) and incubated the assay plates at 37C for 1hr. The fluorescence signal was quantified using a ViewLux plate reader (Perkin Elmer, Shelton, CT).
Take `CCCC(=O)OCc1ccccc1`: the Potency entry is “inactive”. In the case of `CC1(C)CC(O)CC(C)(C)N1[O]` it was “inactive”. In the case of `C/C=C1\[C@H]2C=C(C)C[C@]1(N)c1ccc(=O)[nH]c1C2` it was “inactive”. In the case of `CC(C)Oc1ccccc1O` it was “inactive”; in that of `CCCCCC1CCC(=O)O1` (stereo not given), “inactive”; in that of `Cc1cc(C)c(C)c(O)c1`, “inactive”.

With `O=C(OCCN1CCOCC1)c1cccnc1Nc1cccc(C(F)(F)F)c1`, the Potency entry is “inactive”. The value for `C[Si](C)(C)O[Si](C)(C)O[Si](C)(C)C` was “inactive”; that for `Cc1ccc(S(=O)(=O)NC(=O)NC2CCCC2)cc1` was “inactive”; that for `CC(C(=O)O)c1ccc(/C=C2\CCCCC2=O)cc1` (stereo not given) was “inactive”. Consider `COC(=O)c1cc(Cl)ccc1[N+](=O)[O-]`, for which the Potency result was “inactive”.

As for `O=C(OC1C[C@H]2CC[C@@H](C1)[N+]21CCCC1)C(O)(c1ccccc1)c1ccccc1` (stereo not given in full), the Potency result was “inactive”. For `CCC(=O)O[C@@H]1C[C@H]2CC[C@]1(C)C2(C)C`, the Potency result is “inactive”. Regarding `CC(C)Cc1nccs1`, the Potency result was “inactive”. In the case of `O=P(c1ccccc1)(c1ccccc1)c1ccccc1` it was “inactive”; in that of `COC(=O)C(C)(C)C`, “inactive”; in that of `O=C(Cl)c1cc(Cl)cc(Cl)c1`, “inactive”. The value for `Cc1c(Cl)cccc1[N+](=O)[O-]` was “inactive”. The value for `O=C1C=CCCC1` was “inactive”; that for `CC(C)NC(=O)c1ccccc1N` was “inactive”; that for `C=C[Si](OCC)(OCC)OCC` was “inactive”. On to `SCCOCCOCCS`, for which the Potency entry is “inactive”.

For `Cc1cc(N)n(-c2ccccc2)n1`, the Potency result was “inactive”. In the case of `CCC(C)CCCC(C)(C)O` (stereo not given) it was “inactive”; in that of `O=C(OCCCCCOC(=O)c1ccccc1)c1ccccc1`, “inactive”. The value for `CC1(COc2ccc(CC3SC(=O)NC3=O)cc2)CCCCC1` (stereo not given) was “inactive”; that for `CC(=O)OCC(=O)[C@@]1(O)CC[C@H]2[C@@H]3CCC4=CC(=O)C=C[C@]4(C)[C@@]3(F)[C@@H](O)C[C@@]21C` was “inactive”; that for `Clc1nc2ccccc2nc1Cl` was “inactive”. In the case of `CCCOC(C)=O` it was “inactive”. Turning to `CCOc1ccc2c(c1)C(C)CC(C)(C)N2` (stereo not given), the Potency result is “inactive”.

Consider `CCCC1CCOC(C)S1` (stereo not given), for which the Potency entry was “inactive”. For `CC(O)CN` (stereo not given), the Potency result is “inactive”.

Turning to `O=C1CCCN1CCO`, the Potency entry was “inactive”.

Turning to `C=CC(=O)OCCCCCCCCCC`, the Potency result was “inactive”.

On to `C1=COCCC1`, for which the Potency result is “inactive”. The value for `CCC(C(=O)O)c1ccc(N2Cc3ccccc3C2=O)cc1` (stereo not given) was “inactive”; that for `FC1(F)C(F)(F)C(F)(F)C2(F)C(F)(C1(F)F)C(F)(F)C(F)(F)C1(F)C(F)(F)C(F)(F)C(F)(F)C(F)(F)C12F` (stereo not given) was “inactive”. Regarding `C[C@H]1C[C@H]2[C@@H]3CCC4=CC(=O)C=C[C@]4(C)[C@@]3(F)[C@@H](O)C[C@]2(C)[C@@]1(O)C(=O)COP(=O)(O)O`, the Potency result is “inactive”. Turning to `CC(=O)Nc1ccn(C2COC(COC(=O)c3ccccc3)O2)c(=O)n1` (stereo not given), the Potency result was “inactive”.

As for `S=c1[nH][nH]c(=S)s1`, the Potency entry is “inactive”.
